Compound activity as filed in PubChem BioAssay.
A selection: hits, their analogues and other compounds. The true share with any hit is near 4%.
TWEAK Fn14 block – inhibitors of TWEAK-Fn14 signaling, primary screen, luciferase reporter cells, uHTS; TWEAK-stimulated Fn14 reporter cells, luciferase luminescence, 8 h; inhibition, % at 10 µM; actives 2% (n = 360,000); AID 1159606, 2016; in the data active = inhibition above about 50%
TROY NFkB inh – inhibitors of TROY-driven NF-kB signaling, primary screen, Q293 LMP1-TROYcd cells, NF-kB luciferase, uHTS; AID 1347056, 2019; actives 0.98% (n = 360,000); Q293 LMP1-TROYcd NF-kB luciferase reporter, 4 h; inhibition, % at 10 µM;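 active = compounds whose plate-normalised and pattern-corrected inhibition of the luciferase reporter signal at the single screening dose is 50% or more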
Peg3 promoter – Peg3 promoter-driven luciferase inhibitors, primary screen, cell-based, HeLa, luciferase luminescence | HeLa PEG-Prom luciferase reporter, overnight | inhibition, % at 20 µM | actives 1.7% (n = 360,000);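 active = inhibition of at least 50% at 20 µM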
HIF-2a inh – HIF-2a reporter inhibitors, primary screen, luminescence, 786-0 RCC cells; 786-0 RCC cells HIF-2a reporter, luciferase luminescence, overnight; inhibition, % at 18.8 µM; actives 0.72% (n = 360,000);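 active = inhibition of the luminescence signal of 40% or more relative to plate controls, in a single-dose primary screen at 18.75 µM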
LMP1 NFkB inh – EBV LMP1-driven NF-kappaB luciferase reporter inhibitors, primary screen, cell-based, luminescence, single point. LMP1-induced NF-kappaB luciferase reporter cells. inhibition, % at 12.5 µM. actives 0.69% (n = 350,000); in the data active = inhibition above about 41%;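 also: 0% = neutral control wells and 100% = reference inhibitor control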
TRPM1 prom inh – inhibitors of MITF-dependent TRPM1 promoter reporter, primary screen, cell-based, SK-MEL-5, single point, luciferase. SK-MEL-5 TRPM1 promoter luciferase, 24 h. inhibition, % at 12.5 µM. actives 0.83% (n = 330,000). AID 488899, 2010;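 active = mean inhibition across replicates of 60% or more, whatever share of single replicates reaches that level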
Active calls of the source: *; . = no result given.

SMILES	TWEAK Fn14 block	TROY NFkB inh	Peg3 promoter	HIF-2a inh	LMP1 NFkB inh	TRPM1 prom inh
CCC(C)N1C(=O)CCC1C(=O)N1CCN(c2ccc(F)cc2)CC1 (stereo not drawn)	-4	-17	-4	0	64*	0
CCCCCN(C(=O)CCC(=O)OCC(=O)N1C(C)CCCC1C)c1c(N)n(CCCC)c(=O)[nH]c1=O (stereo not drawn)	3	3	18	6	2	5
Cc1nc2cc(NCc3cc([N+](=O)[O-])ccc3O)ccc2n1Cc1ccccc1	53*	80*	7	-71	0	1
CNc1cc(-n2nc(C)cc2-c2ccccc2)ncn1	6	14	2	4	-25	14
CC(C)CNS(=O)(=O)c1ccc(CCC(=O)Nc2cc(Cl)ccc2Oc2ccccc2)cc1	49	22	21	15	-6	13
c1cncc(-c2nc(-c3ccc4c(c3)OCCO4)cs2)c1	52*	-38	-263	-247	-12	-15
Cc1c(S(=O)(=O)N2CCN(C(=O)c3ccco3)CC2)c(=O)n(C)c(=O)n1C	6	-14	-23	-10	1	-8
O=c1cc(-c2ccccc2Cl)oc2ccc([N+](=O)[O-])c(O)c12	-26	-14	-41	-21	-8	4
Cc1nnc(SCC(=O)NC2CCCCC2)n1-c1ccccc1	-1	-9	2	12	-1	.
Cn1c(SCC(=O)NCC2CCCO2)ncc(C(=O)Nc2ccc(F)cc2)c1=O (stereo not drawn)	12	-2	-3	-28	-6	47
CC(C)(C)c1ccc(C(=O)Nc2ccccc2NC(=O)c2ccco2)cc1	96*	.	-22	-26	-7	-9
O=C(CN1C(=O)C2C3C=CC(C3)C2C1=O)Nc1nc2ccccc2[nH]1 (stereo not drawn)	73*	.	-59	-56	1	-18
CC(=O)c1cccc(OCC(=O)N(C)CC(=O)NCc2ccco2)c1	14	-3	8	9	1	6
Cc1ccc(S(=O)(=O)N2CCCCC2)cc1NC(=O)CSc1nc(N)cc(=O)[nH]1	-2	-6	6	7	3	8
C[C@H](CO)N1C[C@H](C)[C@@H](CN(C)Cc2ccc(C(=O)O)cc2)Oc2ccc(NS(=O)(=O)c3cn(C)cn3)cc2C1=O	2	-19	0	16	3	-4
N#Cc1c(SCc2ccc(Cl)cc2)sc(C(=O)c2ccccc2)c1N	89*	-1	-44	-13	1	1
Cn1ccnc1Sc1cc(NCCCO)c([N+](=O)[O-])c2nonc12	20	23	85*	21	7	-3
Cc1ccc(-n2nnc(-c3cnc4ccccc4c3)n2)cc1	63*	18	-166	-115	7	7
Fc1ccc(NC(=S)NC2CCN(Cc3ccccc3)CC2)cc1	10	18	9	2	5	-3
COc1cc(NC(=O)CSc2nc(C3CC3)nc3ccccc23)cc(OC)c1	-4	14	99*	16	20	18
Cc1ccccc1NC(=O)c1cnc2ccccn2c1=O	83*	34	-10	-33	29	9
O=C(O)c1cccc(N2C(=O)/C(=C/c3ccc([N+](=O)[O-])cc3)C=C2c2ccccc2)c1	52*	-12	53*	57*	-9	10
Cc1c(C(=O)O)c2cc(O)ccc2n1-c1ccccc1	-5	-29	-13	5	0	-1
C[C@H]1Cn2cnc(C(=O)Nc3cccc(Cl)c3)c2C(=O)N1	71*	52*	39	-6	35	.
CC(C)N1CCC(C)(C(=O)Nc2cccc3c2CCCC3)C1 (stereo not drawn)	8	-25	3	1	.	.
SMILES	TWEAK Fn14 block	TROY NFkB inh	Peg3 promoter	HIF-2a inh	LMP1 NFkB inh	TRPM1 prom inh
CN1C(=O)/C(=C/c2cc(N=Nc3ccccc3)ccc2O)SC1=S	65*	54*	16	-56	7	16
CCOc1ccccc1NC(=O)Nn1cnnc1	-2	-11	22	10	7	10
COc1ccc(-c2n(CC(=O)OC3CC(C)CCC3C(C)C)c3ccccc3[n+]2C)cc1 (stereo not drawn)	80*	48	77*	5	23	91*
NC(=O)c1ccc(NC(=O)Nc2ccc3c(c2)OCO3)cc1	0	-33	-121	-86	-11	-21
CCOC(=O)C1=CCN(Cc2ccccc2)CC1	1	-21	-2	10	0	3
COc1cc(/C=N/NS(=O)(=O)c2ccc(C)cc2)ccc1OCc1ccc(C(=O)O)cc1	-13	-70	-20	32	61*	72*
CNCc1c(OCc2ccccc2)ccc2ccccc12	4	-10	-7	2	-1	7
COc1cccc(N(C(=O)c2ccco2)c2nc(-c3sc(NC(=O)c4ccco4)nc3C)cs2)c1	0	22	49	9	-13	73*
Cc1cccc(N=C2NN=C(c3c(C)[nH]c4ccccc34)CS2)c1	15	17	31	-17	-52	13
CCCCn1c(N)c(N(CC)C(=O)c2cccs2)c(=O)[nH]c1=O	0	-5	6	10	-3	-16
O=S(=O)(c1ccc2c(c1)OCCO2)N1CCC(c2nc3ccccc3s2)CC1	53*	43	4	-1	9	0
O=C(CCCCCN1C(=O)c2ccccc2C1=O)Nc1ccccc1	-14	-5	-3	3	1	9
CCOc1ccccc1C(=O)NC1CC2CCCC(C1)N2Cc1nnnn1Cc1ccco1 (stereo not drawn)	-8	-4	20	3	57*	-1
CN1c2ccccc2C(C)(C)[C@]12C=Cc1cc(O)ccc1O2	102*	14	23	24	-25	-4
CC(C)C1Nc2c(O)cc(Cl)c([N+](=O)[O-])c2C2C=CCC21 (stereo not drawn)	27	58*	25	-1	18	18
O=C(COc1ccc(Cl)cc1Cl)Nc1ccc(Cl)cn1	54*	4	-197	-97	-35	-86
Cc1ccc(S(=O)(=O)N2CCCN(C(=O)CNC(=O)c3cccc(C)c3)CC2)cc1	1	-22	8	11	-2	-4
Oc1ccc(CN2CCN(Cc3ccccc3)CC2)c2cccnc12	3	-7	-25	14	-4	28
CCN(CC)c1ccc(/C=N/NC(=O)Cc2cccs2)c(O)c1	-13	-25	-7	-134	33	26
